# Screening results from PubChem.
# Only some compounds are listed: those with a hit (about 2.2% of all), similar ones and a draw of the others.
# IEC-6 cytotox: IEC-6 cytotoxicity, counter-screen for KLF5 inhibitors; inhibition, % at 5 µM; luminescence viability; actives 0.78% (n = 290,000); in the data active = inhibition above about 22%;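 also: 0% = plate median of test compound wells and 100% = cytotoxic reference compound wells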
# BaF3 parental: reduces parental Ba/F3 cell viability, JAK2V617F counter-screen. CellTiter-Glo ATP luminescence. inhibition, % at 5.6 µM. actives 1.1% (n = 220,000);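 active = inhibition above a per-campaign cutoff, the mean inhibition of all tested compounds plus 3 SD, cut at about 27% in these data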;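 also: 0% = DMSO wells and 100% = JAK Inhibitor I control wells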
# aSyn UTR inh: 5' untranslated region of α-synuclein, MLPCN primary screen; alpha-synuclein 5'UTR reporter, inhibitor activity; inhibition, % (tested at 7.5 µM); actives 0.82% (n = 300,000); AID 1813; in the data active = inhibition above about 60%; inconclusive = no clear call, values can overlap the other calls;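 also: H4 neuroglioblastoma cells stably carrying SNCA 5'UTR luciferase fusion; 0% = DMSO wells and 100% = positive control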
# Ba/F3 V617F tox: lowers viability of Ba/F3 cells expressing EpoR and JAK2V617F. actives 1.1% (n = 220,000). ATP luminescence. inhibition, % at 5.6 µM. AID 1446;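 active = inhibition above the campaign mean plus 3 SD over all tested compounds, cut at about 24% in these data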;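 also: cytokine-independent growth of Ba/F3 cells driven by EpoR plus mutant JAK2; 0% = DMSO-treated cells and 100% = JAK inhibitor I control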
# KLF5 inh: suppresses KLF5 promoter-driven expression; DLD-1 KLF5 promoter-luciferase reporter, luminescence; inhibition, % at 5 µM; actives 0.23% (n = 290,000);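 active = inhibition above a per-plate limit of that plate's mean compound inhibition plus 3 SD, cut at about 60% in these data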;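 also: 0% = DMSO wells and 100% = LY294002 at 200 µM; higher means less KLF5 promoter-driven luciferase light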
# APP 5UTR inh: APP translation inhibition; SH-SY5Y APP 5'UTR-luciferase reporter, luminescence; inhibition, % at 2 µM; actives 0.82% (n = 190,000);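 active = inhibition above a set limit, derived from the sample mean plus 3 SD, cut at about 45% in these data; inconclusive = one replicate passes the limit while the other fails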
# Numbers without * were called inactive; ? = inconclusive; · = not tested or not shown.
SMILES,IEC-6 cytotox,BaF3 parental,aSyn UTR inh,Ba/F3 V617F tox,KLF5 inh,APP 5UTR inh
O=C(/C=C/c1ccc(Cl)cc1)NC(=S)Nc1ccc(NC(=O)c2ccco2)cc1,-2,-2,-41,-5,-17,81*
c1ccn2cc(-c3ccc4c(c3)OCCO4)nc2c1,11,14,98*,13,-23,-117
CCn1c(=N)n(CC(=O)C(C)(C)C)c2ccccc21,0,-2,-3,-5,-13,64*
CCOc1ccc(-c2nnc(-c3ccccc3)n2-c2ccccc2)cc1,-9,1,-22,0,0,-15
COCCn1ccc2c(OCC(=O)Nc3ccccc3OC)cccc2c1=O,·,·,22,·,·,·
COc1ccc(NS(=O)(=O)c2ccc3c(c2)N(C(C)=O)CC(C)S3)c(OC)c1 (centres undefined),5,·,-4,·,1,·
CC(=O)CSc1nnc(-c2ccc3c(c2)OCO3)o1,-8,4,-15,-1,-67,-35
Cc1ccc(C)c(OCC(=O)Nc2c[nH]c(=O)[nH]c2=O)c1,-2,3,81*,-2,-3,0
CCOC(=O)c1ccc(-c2c(-c3ccc4c(c3)OCO4)noc2-c2ccsc2)cc1F,0,·,0,·,-1,·
O=C(N/C(=C\c1ccccc1)C(=O)N1CCCCC1)c1ccco1,3,·,-8,·,0,·
Cc1ccc(S(=O)(=O)N(CC(=O)Nc2cccnc2)c2ccccc2C)cc1,4,·,-1,·,2,·
Cc1ccccc1OCCC(=O)OCC(=O)N(C)c1c(N)n(Cc2ccccc2)c(=O)[nH]c1=O,-4,·,-9,·,-18,·
O=C(Nc1nc2ccccc2[nH]1)c1ccc(Cl)cc1,17,·,66*,·,26,·
CC(=O)Nc1nc2ccc(S(=O)(=O)N3CCCC3)cc2s1,-3,·,13,·,-18,·
CC(c1ccccc1)n1c(S(=O)(=O)O)nc2ccccc21 (centres undefined),0,58*,2,1,-16,0
CCOC(=O)C[N+](CC)(CC)CC#Cc1ccccc1,1,2,15,0,-28,-5
O=C(CCn1c(=O)oc2ccc(Cl)cc21)N1CCN(Cc2ccccc2)CC1,2,·,-4,·,1,·
CCOc1ccc(-n2c(SCC(=O)Nc3ccc(Br)cc3)nc3n[nH]c(C)c3c2=N)cc1,5,5,82*,2,0,16
OC[C@@H](O)[C@@H](O)[C@H](O)[C@H](O)CO,·,·,12,·,·,·
CN1CCN(CC(=O)N2c3ccccc3C(C)(c3ccc(Cl)cc3)CC2(C)C)CC1 (centres undefined),0,6,-30,2,-20,3
N#Cc1ccc(N/N=C/c2cn(-c3ccccc3)nc2-c2ccccc2)c([N+](=O)[O-])c1,0,7,22,-1,-7,75*
O=C1/C(=C\c2ccncc2)CCc2ccccc21,·,·,-5,·,·,·
COc1ccc(OC(=O)C(C)N2C(=O)c3ccccc3C2=O)cc1 (centres undefined),-3,·,23,·,-27,·
O=C(OCc1ccccc1)N1CCCC1/C=C/CN1CCOCC1 (centres undefined),1,2,15,0,-4,63*
Cc1c(NC(=O)COC(=O)/C=C/c2ccc(Cl)cc2)c(=O)n(-c2ccccc2)n1C,1,4,-8,-2,-19,6
SMILES,IEC-6 cytotox,BaF3 parental,aSyn UTR inh,Ba/F3 V617F tox,KLF5 inh,APP 5UTR inh
C/C(=N\N=C1\NC(=O)C(Cc2ccccc2)S1)c1ccccc1 (centres undefined),2,6,2,0,-19,4
Cc1nc2c(-c3ccc(Cl)cc3)c(C)[nH]n2c(=O)c1Cc1ccccc1,14,41*,78*,31*,35,42
CC(SCc1ccccc1)C(=O)Nc1ccccc1F (centres undefined),6,·,-19,·,-18,·
CCC(=O)Nc1cc2nn(-c3ccc(C)cc3)nc2cc1C,-8,-3,80*,-2,-34,-116
CCCCn1c(SCC(=O)N2c3ccccc3CCc3ccccc32)nc2c1c(=O)n(C)c(=O)n2C,-8,3,74*,1,-12,-2
CC1CCc2nc(NC(=O)C3COc4ccccc4O3)sc2C1 (centres undefined),3,10,63*,2,-26,-168
CCN(CC)S(=O)(=O)c1ccc(NC(=O)COC(=O)c2ccc(NC(=O)CC#N)cc2)cc1,-2,2,9,1,-4,11
CC[n+]1c(C)n(-c2ccccc2)c2ccc(C(=O)OC)cc21,-3,55*,-2,36*,-5,-11
CCN1CCCC1CNC(=O)c1ccc2c(c1)NC(=O)/C(=C\c1ccc(C)cc1)S2 (centres undefined),-4,·,74*,·,5,·
CCOC(=O)c1c(NC(C)=O)sc2c(O)cccc12,-3,4,23,1,-6,55*
S=C(N/N=C/c1ccc2ncccc2c1)Nc1ccccc1,2,0,108*,-3,-38,-1
Cc1cc(-c2ccc([N+](=O)[O-])cc2)nc2ccccc12,13,3,-37,-1,-2,-39
COC(=O)c1sc(SC)c(-c2ccon2)c1C,-1,3,-7,-5,-21,·
O=C(CCn1nnnc1CN1CCOCC1)N1CCC(c2cccc(Cl)c2)C1 (centres undefined),-6,·,-4,·,-18,·
CCc1ccc(S(=O)(=O)/N=C2/C=C(Sc3ncn[nH]3)C(=O)c3ccccc32)cc1,1,34*,·,71*,-5,75*
Cc1nn(C)c(C)c1/C=N/NC(=O)C(C)(C)Oc1ccc(Cl)cc1,-1,4,16,-5,-17,-6
CC1=CC(C)(C)N2C(=O)C(=O)c3cc(OC(=O)c4ccco4)cc1c32,88*,53*,-14,69*,27,66*
CCN(c1ccc(NC(=O)c2ccc(Cl)nc2)cc1)C(C)C,69*,69*,18,77*,17,60*
CCOc1ccc(CCNC(=O)C2CC(=O)N(c3ccc4c(c3)OCCO4)C2)cc1OCC (centres undefined),·,·,-4,·,·,·
CCc1nc2ccccc2c(=O)n1/N=C/c1ccc(Cl)cc1,·,·,2,·,·,·
CCCC(=O)Nc1ccc(C(=O)n2ccc(C)n2)cc1,4,1,-7,3,1,-16
O=S(=O)(c1ccc2ccccc2c1)N1CCN(C(=S)Nc2ccc(F)cc2)CC1,0,35*,2,19,-23,6
COc1ccc(NC(=O)Cn2nnc(-c3ccccc3NS(=O)(=O)c3ccc(OC)cc3)n2)cc1,46*,66*,107*,78*,75*,89*
CCOc1ccc(N(CC(=O)Nc2ccc(C)c(C)c2)S(=O)(=O)c2c(C)noc2C)cc1,2,2,12,2,13,-14
O=C1C2CCCN2C(c2ccccc2)N1c1ccc(F)cc1 (centres undefined),0,4,-3,-3,1,-8
O=C(NCCN1C(=O)S/C(=C\c2ccc(OC(F)F)cc2)C1=O)c1cnccn1,19,5,50,0,38,76*
O=[N+]([O-])c1ccc(O)c2ncccc12,-4,4,72*,-6,7,-7
